“And” between values parts separate entries of the source, which are not always exact repeats. Equal values may be shown once. Screen size: about 5,500 compounds; about 2,000 (36%) were called active. About 18% were inconclusive and are not listed. No stated cut-off is given here; in the data, active means normalized growth mostly below about 0.91 (no sharp cut-off); inconclusive means no clear call, values can overlap the other calls; inactive means mostly above about 0.92. The list shows a part of the results.
Assay: chemical genetic growth profiling, strain panel (AID 1159580);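 further: tested at 20 µM; growth read once vehicle control cultures reached saturation at 30 °C; 1 = growth at the plate median or of vehicle wells; lower values mean less growth of the strain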
Settings: growth OD

Measured: normalized growth

CCOC(=O)C(C)(C)Oc1ccc(Cl)cc1
inactive: S. cerevisiae deletion strains, locus YJR075W, strain HOC1, active compounds read low 1.01 and 0.998 | S. cerevisiae deletion strains, locus YKL009W, strain mrt4, active compounds read low 1.02 | S. cerevisiae deletion strains, locus YKL068W, active compounds read low 1 | S. cerevisiae deletion strains, locus YKL085W, strain MDH1 (second series), active compounds read low 1.01 | S. cerevisiae deletion strains, locus YKL085W, strain MDH1, active compounds read low 1.01 | S. cerevisiae deletion strains, locus YKL160W, strain elf1, active compounds read low 0.98 | S. cerevisiae deletion strains, locus YKL190W, strain CNB1, active compounds read low 1.01 | S. cerevisiae deletion strains, locus YKR001C, strain vps1, active compounds read low 0.975 | S. cerevisiae deletion strains, locus YKR026C, strain gcn3, active compounds read low 0.974 | S. cerevisiae deletion strains, locus YKR091W, strain srl3, active compounds read low 0.978 | S. cerevisiae deletion strains, locus YLL001W, strain dnm1, active compounds read low 0.987 | S. cerevisiae deletion strains, locus YLL026W, active compounds read low 0.97 | S. cerevisiae deletion strains, locus YLL041C, strain sdh2, active compounds read low 0.983 | S. cerevisiae deletion strains, locus YLR027C, strain aat2, active compounds read low 0.994 | S. cerevisiae deletion strains, locus YLR039C, strain RIC1, active compounds read low 0.986 | S. cerevisiae deletion strains, locus YLR058C, strain SHM2, active compounds read low 1.01 | S. cerevisiae deletion strains, locus YLR102C, strain apc9, active compounds read low 0.996 | S. cerevisiae deletion strains, locus YLR113W, strain HOG1, active compounds read low 0.943 | S. cerevisiae deletion strains, locus YLR221C, strain rsa3, active compounds read low 0.985 | S. cerevisiae deletion strains, locus YLR258W, strain gsy2, active compounds read low 0.986 | S. cerevisiae deletion strains, locus YLR262C, strain YPT6 (second series), active compounds read low 0.965 | S. cerevisiae deletion strains, locus YLR262C, strain YPT6, active compounds read low 0.985 | S. cerevisiae deletion strains, locus YLR268W, strain sec22, active compounds read low 1 | S. cerevisiae deletion strains, locus YLR320W, strain mms22, active compounds read low 0.944 | S. cerevisiae deletion strains, locus YLR330W, strain CHS5, active compounds read low 1 | S. cerevisiae deletion strains, locus YLR342W, strain FKS1 (second series), active compounds read low 0.988 | S. cerevisiae deletion strains, locus YLR342W, strain FKS1, active compounds read low 0.981 | S. cerevisiae deletion strains, locus YLR357W, strain rsc2, active compounds read low 1 | S. cerevisiae deletion strains, locus YLR370C, strain arc18, active compounds read low 0.983 | S. cerevisiae deletion strains, locus YLR371W, strain rom2, active compounds read low 0.971 | S. cerevisiae deletion strains, locus YLR384C, strain iki3, active compounds read low 0.969 | S. cerevisiae deletion strains, locus YLR418C, strain cdc73, active compounds read low 0.985 | S. cerevisiae deletion strains, locus YML016C, strain PPZ1, active compounds read low 1 | S. cerevisiae deletion strains, locus YML032C, strain rad52, active compounds read low 0.992 | S. cerevisiae deletion strains, locus YML120C, strain ndi1, active compounds read low 0.986 | S. cerevisiae deletion strains, locus YML124C, strain tub3, active compounds read low 0.998 | S. cerevisiae deletion strains, locus YMR058W, strain fet3, active compounds read low 0.987 | S. cerevisiae deletion strains, locus YMR078C, strain ctf18, active compounds read low 0.999 | S. cerevisiae deletion strains, locus YMR125W, strain sto1, active compounds read low 0.963 | S. cerevisiae deletion strains, locus YMR129W, active compounds read low 0.994 | S. cerevisiae deletion strains, locus YMR205C, strain PFK2, active compounds read low 0.934 | S. cerevisiae deletion strains, locus YMR223W, strain ubp8, active compounds read low 0.996 | S. cerevisiae deletion strains, locus YMR231W, strain pep5, active compounds read low 0.983 | S. cerevisiae deletion strains, locus YMR307W, strain GAS1, active compounds read low 0.996 | S. cerevisiae deletion strains, locus YNL067W, strain RPL9B, active compounds read low 1.01 | S. cerevisiae deletion strains, locus YNL071W, strain lat1, active compounds read low 0.98 | S. cerevisiae deletion strains, locus YNL128W, strain TEP1, active compounds read low 1.01 | S. cerevisiae deletion strains, locus YNL175C, strain NOP13, active compounds read low 1.01 | S. cerevisiae deletion strains, locus YNL183C, strain NPR1, active compounds read low 0.933 | S. cerevisiae deletion strains, locus YNL197C, strain WHI3, active compounds read low 1.01 | S. cerevisiae deletion strains, locus YNL209W, strain ssb2, active compounds read low 0.992 | S. cerevisiae deletion strains, locus YNL224C, strain SQS1, active compounds read low 0.991 | S. cerevisiae deletion strains, locus YNL233W, strain BNI4, active compounds read low 0.999 | S. cerevisiae deletion strains, locus YNL248C, strain rpa49, active compounds read low 0.979 | S. cerevisiae deletion strains, locus YNL250W, strain rad50, active compounds read low 1.02 | S. cerevisiae deletion strains, locus YNL271C, strain bni1, active compounds read low 0.997 | S. cerevisiae deletion strains, locus YNL298W, strain CLA4, active compounds read low 1 | S. cerevisiae deletion strains, locus YNL307C, strain MCK1, active compounds read low 1 | S. cerevisiae deletion strains, locus YNL322C, strain KRE1 (second series), active compounds read low 0.973 | S. cerevisiae deletion strains, locus YNL322C, strain KRE1, active compounds read low 1.01 and 1 | S. cerevisiae deletion strains, locus YNR049C, strain mso1, active compounds read low 0.985 | S. cerevisiae deletion strains, locus YNR052C, strain pop2, active compounds read low 1 | S. cerevisiae deletion strains, locus YOL006C, strain TOP1, active compounds read low 1.01 | S. cerevisiae deletion strains, locus YOL012C, strain htz1 0.891 | S. cerevisiae deletion strains, locus YOL147C, strain pex11, active compounds read low 0.988 | S. cerevisiae deletion strains, locus YOR001W, strain rrp6, active compounds read low 0.976 | S. cerevisiae deletion strains, locus YOR061W, strain CKA2, active compounds read low 1.01 | S. cerevisiae deletion strains, locus YOR069W, strain VPS5, active compounds read low 1 | S. cerevisiae deletion strains, locus YOR070C, strain gyp1, active compounds read low 0.995 | S. cerevisiae deletion strains, locus YOR080W, strain dia2, active compounds read low 0.97 | S. cerevisiae deletion strains, locus YOR083W, strain WHI5 (second series), active compounds read low 1.03 | S. cerevisiae deletion strains, locus YOR083W, strain WHI5, active compounds read low 0.982 | S. cerevisiae deletion strains, locus YOR106W, strain vam3, active compounds read low 0.999 | S. cerevisiae deletion strains, locus YOR136W, strain idh2, active compounds read low 1 | S. cerevisiae deletion strains, locus YOR144C, strain elg1, active compounds read low 0.995 | S. cerevisiae deletion strains, locus YOR184W, strain ser1, active compounds read low 0.943 | S. cerevisiae deletion strains, locus YOR231W, strain MKK1, active compounds read low 0.94 | S. cerevisiae deletion strains, locus YOR265W, strain rbl2, active compounds read low 0.991 | S. cerevisiae deletion strains, locus YOR270C, strain vph1, active compounds read low 0.987 | S. cerevisiae deletion strains, locus YOR290C, strain snf2, active compounds read low 0.976 | S. cerevisiae deletion strains, locus YOR316C, strain cot1, active compounds read low 0.997 | S. cerevisiae deletion strains, locus YPL051W, strain arl3, active compounds read low 0.984 | S. cerevisiae deletion strains, locus YPL055C, strain LGE1, active compounds read low 0.999 | S. cerevisiae deletion strains, locus YPL078C, strain atp4, active compounds read low 0.985 | S. cerevisiae deletion strains, locus YPL106C, strain sse1, active compounds read low 0.951 | S. cerevisiae deletion strains, locus YPL240C, strain hsp82, active compounds read low 0.988 | S. cerevisiae deletion strains, locus YPL241C, strain CIN2, active compounds read low 0.997 | S. cerevisiae deletion strains, locus YPL256C, strain CLN2, active compounds read low 0.923 | S. cerevisiae deletion strains, locus YPR119W, strain clb2, active compounds read low 0.993 | S. cerevisiae deletion strains, locus YPR141C, strain kar3, active compounds read low 0.992 | S. cerevisiae deletion strains, locus YPR163C, strain tif3, active compounds read low 0.995 | S. cerevisiae deletion strains, locus YPR167C, strain met16, active compounds read low 1 | S. cerevisiae deletion strains, strain wtn01, active compounds read low 0.993 | S. cerevisiae strains, strain wild type, active compounds read low 1
